The values below come from PubChem BioAssay AID488969 (Vanderbilt High Throughput Screening Facility, 2010).

The structures appear in SMILES notation. The full ranking holds about 110,000 compounds; the median of “z-score” is about -0.1, and the highest 2% start at about 2. This excerpt belongs to a sample that is enriched for the highest values. Calls of active or inactive are those of the source.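 The calls were made as follows: active = z-score in the third read window above 3 or below -3; inactive = the rest.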

The target of the test is Metabotropic glutamate receptor 8 (Rattus norvegicus) (UniProt P70579). The test can be described thus: mGluR8 Gi/Go-coupled signaling modulation – cell-based, rat, thallium flux, HTS, primary screen (AID 488969). The settings on record: HEK293 rat mGluR8, GIRK (G protein-gated inwardly rectifying potassium channel) thallium flux, FluoZin2; at 10 µM; stronger effect = higher value; submaximal glutamate (EC20) added with thallium.
Sequence of Metabotropic glutamate receptor 8 (Rattus norvegicus) (P70579 whole entry, looked up): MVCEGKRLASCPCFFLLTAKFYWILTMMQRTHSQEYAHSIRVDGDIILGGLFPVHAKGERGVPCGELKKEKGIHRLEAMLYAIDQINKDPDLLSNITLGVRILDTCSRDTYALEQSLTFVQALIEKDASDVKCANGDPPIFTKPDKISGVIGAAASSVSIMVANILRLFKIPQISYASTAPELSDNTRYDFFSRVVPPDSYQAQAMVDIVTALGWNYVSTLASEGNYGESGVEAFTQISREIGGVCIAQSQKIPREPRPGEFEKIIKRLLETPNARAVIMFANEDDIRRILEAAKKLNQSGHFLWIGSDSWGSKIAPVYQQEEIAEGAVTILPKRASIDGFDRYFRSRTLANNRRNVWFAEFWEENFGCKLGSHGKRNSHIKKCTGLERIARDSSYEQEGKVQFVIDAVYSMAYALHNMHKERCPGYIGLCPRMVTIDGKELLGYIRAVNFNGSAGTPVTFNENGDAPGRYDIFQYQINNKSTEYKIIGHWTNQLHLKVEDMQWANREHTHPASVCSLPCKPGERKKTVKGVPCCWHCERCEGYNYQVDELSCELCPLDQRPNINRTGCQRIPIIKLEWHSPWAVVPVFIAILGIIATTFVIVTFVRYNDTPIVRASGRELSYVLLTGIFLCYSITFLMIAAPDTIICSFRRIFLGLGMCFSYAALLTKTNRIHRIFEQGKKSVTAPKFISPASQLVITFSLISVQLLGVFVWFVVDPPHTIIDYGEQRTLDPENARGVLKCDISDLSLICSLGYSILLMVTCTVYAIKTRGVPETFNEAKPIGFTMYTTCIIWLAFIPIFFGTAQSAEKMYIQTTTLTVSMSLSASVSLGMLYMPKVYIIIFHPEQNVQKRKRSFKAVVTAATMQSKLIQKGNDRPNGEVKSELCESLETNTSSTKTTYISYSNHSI
The compound `O=C(CSc1nnc(-c2ccccn2)n1Cc1ccco1)c1ccccc1` returned a z-score of 1.88. In turn, `Cc1ccccc1NC(=O)N(CCc1nc2ccccc2[nH]1)Cc1ccccc1` registered a z-score of -0.292. Then `CCn1nnc(-c2ccccc2NC(=O)c2cc(OC)cc(OC)c2)n1`, with -0.139. Then `O=C1c2ccccc2OC2(C=Cc3ccccc3O2)N1Cc1ccccc1` (centres undefined), with 0.198; and `Cc1ccc(-n2nnnc2-c2nc3ccccc3s2)cc1`, with 6.16 (active); and `COc1ccc(NC(=O)C23CC4CC(C2)CC(n2cnc(Br)n2)(C4)C3)cc1Cl`, with -0.254. Next, `Cc1cc(C(=O)NC(C)c2ccncc2)cs1` (centres undefined): 2.05.

Turning to `O=C(N1CCN(c2ccccc2)CC1)C12CC3CC(CC(C3)C1)C2`, the z-score is -0.202. Then `O=C(CNC(=O)c1cccc(F)c1)N/N=C/c1cccc([N+](=O)[O-])c1`, with -0.00152. Next, `Cc1ccc(-n2c(C)nnc2SCC(=O)N2CCc3ccccc3C2)cc1`: -0.994. Then `CCC(=O)Nc1nnc(C)s1`, with 0.946; and `CCOC(=O)c1ccccc1NC(=O)c1cn(-c2ccc(OC)cc2)c(=O)c2ccccc12`, with -0.291; and `CCc1cccc(Nc2c([N+](=O)[O-])cc(C(=O)N3CC(=O)Nc4ccccc43)cc2[N+](=O)[O-])c1`, with -1.1. `CCC(Cc1ccccc1)NC(=O)C1CCC(CNc2c(N3CCCC3)c(=O)c2=O)CC1` (centres undefined) showed a z-score of 0.312.

Regarding `NS(=O)(=O)c1ccc(Cc2ncc(C(F)(F)F)cc2Cl)s1`, the z-score is 1.4. Then `O=c1[nH]cnc2cc(Cl)ccc12`, with -0.0535; and `CCCCNS(=O)(=O)c1ccc(S(=O)(=O)NCc2ccncc2)cc1`, with 2.5. Then `CCCn1c(SCC(N)=O)nc2c(c1=O)C1(CCCC1)Cc1ccccc1-2`, with -0.333; and `Cc1ccc(CNC(=O)COC(=O)CSc2cc(C)c(Br)cc2C)cc1`, with 0.22. Next, `COc1ccc(Nc2nc(N3CCCCC3)nc3ccccc23)c(OC)c1`: 2.6.

The compound `CCc1nnc(NC(=O)CSc2nc(-c3ccc(F)cc3)cc(-c3ccccc3)c2C#N)s1` gave a z-score of 2.35. Compound `CC(C(=O)Nc1ccc(F)c(F)c1F)N(C)CC(=O)Nc1ccccc1Br` (centres undefined) had a z-score of -0.465. Then `CC1(C)Cc2nc3sc4c(SCC(=O)NCc5ccccc5)ncnc4c3cc2CO1`, with 2.31. Next, `COc1cc(SC#N)ccc1N=Cc1c(C)[nH]n(-c2ccc(C)cc2)c1=O`: 0.469; `COc1cccc(OCC(O)CN2C(C)CCCC2C)c1` (centres undefined): 0.438; `COc1ccc2c(C)cc(=O)[nH]c2c1`: -0.159.

In turn, `COc1ccc(CCN2C(=O)C(O)=C(C(C)=O)C2c2ccccc2OC)cc1OC` (centres undefined) gave a z-score of -0.511. Next, `O=C(Nc1nc(-c2ccccc2)cs1)c1cccs1`: -0.61; `Cc1nc(NC(=O)c2ccccc2)sc1-c1csc(NCc2ccco2)n1`: 0.00275.

Compound `CCOC(=O)CN1C(c2ccccc2O)Nc2ccc(Br)cc2C1c1ccccc1` (centres undefined) yielded a z-score of -0.45. Next, `O=C(CSCC(=O)N1CCCCC1)Nc1nc(-c2ccc(Cl)s2)cs1`: 2.68; `CCCCC(=O)Nc1ccc(C(=O)Nc2cccnc2)cc1`: 0.0123; `CCc1cc2c(cc3c(=O)n(CC(=O)NCCCN4CC(C)CC(C)C4)ncn32)s1` (centres undefined): 2.41.

`OCCCc1nc2n(n1)C(c1ccccc1Cl)C=C(c1cccs1)N2` (centres undefined) displayed a z-score of -1.48. `CCOC(=O)c1cc2c(nc1NC(=S)NCc1ccccc1)CCCC2`: the z-score came out at 2.16. Then `O=c1oc2ccccc2cc1-c1csc(NN=C2CCCC2)n1`, with -0.3; and `Cc1cc(Cl)ccc1OCCCC(=O)NCC1CCCO1` (centres undefined), with -0.79; and `CCc1ccc(/C=C\C(=O)N2CCc3ccccc3C2)cc1`, with -0.105. As for `CON(C)c1nc(OCCNC(=O)COc2ccc(Cl)cc2C)nc(N(C)C)n1`, the z-score was 0.98. Then `CN1CCN(C(=O)c2ccc(CS(=O)(=O)c3c(Cl)cccc3Cl)o2)CC1`, with 0.504. `COc1ccc(/C=C2\CCn3c2nc2cc(C(=O)O)ccc2c3=O)cc1O` returned a z-score of -0.197. Then `CCCC(=O)Nc1nc2ccc(S(N)(=O)=O)cc2s1`, with -0.295; and `Cc1cc(SCC(=O)c2cc(C)n(C)c2C)nc2ccccc12`, with -0.0351. Then `Cc1c([N+](=O)[O-])cc(C(=O)Oc2ccc(Br)cc2C(=S)N2CCCCC2)cc1[N+](=O)[O-]`, with 3.58 (active); and `CN(C)S(=O)(=O)c1ccc(C(=O)Nc2ccccc2OC(F)(F)C(F)F)cc1`, with -0.525. Next, `CCOC(=O)N1CCC(N(C(=O)Nc2ccc(Cl)c(Cl)c2)C(C)CC)CC1` (centres undefined): -0.099; `O=C(Nc1ccccc1)N(C1=NCCCCS1)c1cccc2ccccc12`: -0.463; `O=C(Nc1ccc2c(c1)OCCO2)C1CCCN(S(=O)(=O)c2cccc3nsnc23)C1` (centres undefined): 0.545. In turn, `Cc1c(N2C(=O)CS/C2=N\N=C\c2ccc(Br)cc2)c(=O)n(-c2ccccc2)n1C` showed a z-score of -0.286. Next, `CCCCNC(=O)CCn1c(=O)c2ccccc2n(Cc2ccc(F)cc2)c1=O`: -0.407; `Cn1ccnc1SCC(=O)Nc1ccc(Oc2ccccc2)cc1`: 2.29. The compound `CCNC(=S)Nc1ccc(Oc2ccccc2)cc1` returned a z-score of 0.818. Then `CCNC(=O)C1CC(=O)N(CC)C(=Nc2cc(Cl)c(O)c(Cl)c2)S1` (centres undefined), with 0.28; and `CCCCOC(=O)c1ccc(NC(=S)NC(=O)c2c(Br)c(C)nn2C)cc1`, with 4.24 (active); and `FC(F)Sc1ccc(NC(=S)NCC2CCCCC2)cc1`, with -0.233. Next, `O=C(O)c1cc(NS(=O)(=O)c2ccc(N3CCCCC3)c([N+](=O)[O-])c2)cc(C(=O)O)c1`: -0.105; `CCCCCCCn1c(=N)n(CC(=O)c2ccco2)c2ccccc21`: 4.65 (active). Then `COC(=O)NNC(=O)c1ccc(C)cc1`, with 0.0536. The compound `O=C(Nc1ccc(Cl)cc1)C1CCCN(S(=O)(=O)c2cnc[nH]2)C1` (centres undefined) had a z-score of 0.605. Next, `O=C(CN(Cc1cccs1)C(=O)CNS(=O)(=O)c1ccc(F)cc1)NCc1ccco1`: -0.317; `CCCCOC(=S)NC(=O)c1sc2ccccc2c1Cl`: 17.3 (active). In turn, `Oc1ccc2ccccc2c1/C=N/c1nccs1` had a z-score of 0.277. The compound `CN1CCN(CCNC(=O)c2cc3c(=O)n(C)c4ccccc4c3n2C)CC1` came in with a z-score of 0.327. Then `CC(C)(C)NCC(O)COc1c(F)cc(Br)cc1F` (centres undefined), with 0.622; and `Cc1nc2ccc(S(=O)(=O)NCC(=O)N3CCOCC3)cc2s1`, with -0.0788. Next, `Cc1ccccc1NC(=S)NC(=O)CCc1ccccc1`: 2.94; `C/C(=N/NC(=O)c1ccoc1C)C12CC3CC(CC(C3)C1)C2`: 0.37; `COC(=O)Cn1c(=NC(=O)c2ccc(OC)cc2)sc2cc(OC)ccc21`: -0.189. Then `COc1ccc(C(=O)Cn2nnc(-c3ccccc3F)n2)cc1`, with -0.251.

`Cn1nnc(NC(=O)c2cccc(OCc3ccccc3)c2)n1` had a z-score of -0.179. Then `O=C(Nc1cccc(S(=O)(=O)N2CCCC2)c1)c1ccc2c(=O)n3c(nc2c1)CCCCC3`, with -1.24; and `NC(=O)c1cccnc1Sc1ccc(Cl)cc1`, with -0.431; and `COc1ccc(CCNC(=O)C2CCCN(Cc3nc(-c4cccc(Cl)c4)oc3C)C2)cc1OC` (centres undefined), with 1.07.

In turn, `O=C(CN1CCN(C(c2ccccc2)c2ccccc2)CC1)N1CCOCC1` yielded a z-score of -0.28.
